Reference: PubChem BioAssay (NCI)
This is part of a sample that, as a whole, favours compounds with a hit. Of some 79,000 tested, about 15% had one in any assay. Values without a mark were called inactive. Cut-off read from the data, not from the text of the source: active = growth inhibition above about 70%; inactive = the rest.

Assay: NCI Yeast Anticancer Drug Screen. Data for the sgs1 mgt1 strain (AID 161);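 note: 0% = growth of cultures given vehicle only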
Conditions: S. cerevisiae sgs1 mgt1 strain, hits give high values; at 50.0 µM unless noted
Outline: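 Percent growth inhibition was derived by comparing compound-exposed mutant yeast with vehicle-exposed cultures. The strain carries alterations in DNA damage repair.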

Question: Which growth inhibition does the source give for Cc1cccc(NC(=O)C(=O)C(C(=O)c2ccc3ccccc3c2)C2OC(=O)c3ccccc32)c1C (stereo not given) here?
Answer: Its growth inhibition is 13.5%.

Question: With COc1ccc(C2OC3=C(Nc4cc(C)c(C)cc4N3)C2=O)cc1 (stereo not given) as the molecule, how does the growth inhibition read?
Answer: The growth inhibition was 2.05%.

Question: With COc1ccc(OC)c(/C=N\NC(=O)N/N=C/c2cc(OC)ccc2OC)c1 as the molecule, how does the growth inhibition read?
Answer: The growth inhibition was 11.3%.

Question: With COc1cc(O)c2c(=O)cc(-c3ccc(O)cc3O)oc2c1CC=C(C)C as the molecule, how does the growth inhibition read?
Answer: The growth inhibition was -0.25%.

Question: With COc1cc(NC(C)=O)c2c(c1)SCC(=O)N2 as the molecule, how does the growth inhibition read?
Answer: Its growth inhibition is -3.7%.

Question: With CN1N=CSC12C(=O)N(c1ccccc1)C(=O)N2c1ccccc1 (stereo not given) as the molecule, how does the growth inhibition read?
Answer: The growth inhibition was 0.95%.

Question: For CN(C)CCl, which growth inhibition is on record?
Answer: The growth inhibition was -12.4%.

Question: Which growth inhibition does the source give for CCOC(=O)C1=C(O)C[C@]2(O)C3CC=C(C)[C@@H]4CCO[C@](OC)(C[C@H]2C1)[C@]34C(=O)OC (stereo not given in full) here?
Answer: Its growth inhibition is 8.35%.

Question: Which growth inhibition does the source give for CCC(C)C(NC(=O)C1CSC(C)(C)N1C=O)C(=O)OC1CCCCC1 (stereo not given) here?
Answer: The growth inhibition was 19.1%.

Question: With O=C(CCCC1CCCCC1)OC1CCCCC1 as the molecule, how does the growth inhibition read?
Answer: Its growth inhibition is 8.7%.

Question: For CCN(CC)CCNC(=O)c1ccc(I)cc1, which growth inhibition is on record?
Answer: The growth inhibition was -0.9%.

Question: For CCCCNC(=O)/C=C/C(=O)NCCCC, which growth inhibition is on record?
Answer: The growth inhibition was -0.9%.

Question: With C[C@H]1CC[C@@H]2O[C@@]23C(=O)OC2OC(C)(C)[C@@H]([C@H]2O)[C@]13C as the molecule, how does the growth inhibition read?
Answer: Its growth inhibition is -26%.

Question: With CCOC(=O)CC(=O)CC(=O)OCC as the molecule, how does the growth inhibition read?
Answer: The growth inhibition was -6.95%.

Question: Which growth inhibition does the source give for COC(=O)C(Br)C(Br)c1cc(OC)c(OC)c(OC)c1 (stereo not given) here?
Answer: Its growth inhibition is 2.3%.

Question: Which growth inhibition does the source give for Cc1ccc(S(=O)(=O)N(C)c2ccc3c(c2)C(=O)c2ccccc2-3)cc1 here?
Answer: The growth inhibition was 37%.

Question: With CNCCCn1c2ccccc2c2c3c(c(-c4ccsc4)cc21)C(=O)NC3=O as the molecule, how does the growth inhibition read?
Answer: Its growth inhibition is -19.9%.

Question: With Nc1ncnc(N)c1NC(=O)c1cccnc1 as the molecule, how does the growth inhibition read?
Answer: The growth inhibition was 7.65%.

Question: For c1ccc2nn(C3CCCO3)nc2c1 (stereo not given), which growth inhibition is on record?
Answer: Its growth inhibition is -21.9%.

Question: Which growth inhibition does the source give for OCc1ccccc1Sc1ccccc1CO here?
Answer: Its growth inhibition is 2.6%.

Question: For O=C(c1ccccc1)C1(c2ccccc2)OC1(C(=O)c1ccccc1)c1ccccc1 (stereo not given), which growth inhibition is on record?
Answer: The growth inhibition was 7.5%.

Question: With O=C(O)c1nc2cn1/C=C\C=NCC1=CN3C=CC=NC3(C(=O)O)N1C2 (stereo not given) as the molecule, how does the growth inhibition read?
Answer: Its growth inhibition is -12.4%.

Question: For O=C(OC1c2cccc3cccc(c23)C1O)c1ccccc1 (stereo not given), which growth inhibition is on record?
Answer: The growth inhibition was 1.55%.

Question: Which growth inhibition does the source give for O=P(O)(O)OP(=O)(O)O here?
Answer: Its growth inhibition is -2.4%.

Question: With CC12CC(O)C3C(CCC4CC(O)CCC43C)C1CCC2C(=O)CO (stereo not given) as the molecule, how does the growth inhibition read?
Answer: The growth inhibition was 7.3%.

Question: With CN(C)c1nc(NC(=O)NC(=O)c2c(F)cccc2F)nc(N(C)C)n1 as the molecule, how does the growth inhibition read?
Answer: The growth inhibition was 1.55%.

Question: For O=C(O)CCN(CCCCN(CCC(=O)O)CCC(=O)O)CCC(=O)O, which growth inhibition is on record?
Answer: Its growth inhibition is -10.7%.

Question: For COc1cc(CNc2ccccc2)ccc1O, which growth inhibition is on record?
Answer: The growth inhibition was -16.9%.

Question: Which growth inhibition does the source give for Cc1cccc2ccc(-c3cc4ccccc4s3)nc12 here?
Answer: Its growth inhibition is -3.1%.

Question: Which growth inhibition does the source give for O=C(O)CS(=O)c1ccc2c3c(cccc13)C(=O)c1ccccc1-2 (stereo not given) here?
Answer: Its growth inhibition is -38.5%.

Question: With C=CCSc1cccc(C)c1 as the molecule, how does the growth inhibition read?
Answer: The growth inhibition was -12.6%.

Question: With COC1OCC(N=[N+]=[N-])C(OS(C)(=O)=O)C1OS(C)(=O)=O (stereo not given) as the molecule, how does the growth inhibition read?
Answer: Its growth inhibition is 6.85%.

Question: Which growth inhibition does the source give for O=[N+]([O-])c1c[nH]c2ncnc(Cl)c12 here?
Answer: The growth inhibition was 0.35%.

Question: With C[C@]12C=CC(=O)C=C1CC[C@@H]1[C@@H]2C(=O)C[C@@]2(C)[C@H]1CC[C@]2(O)C(=O)COC(=O)CSc1c2ccccc2nc2ccccc12 as the molecule, how does the growth inhibition read?
Answer: Its growth inhibition is 8.15%.

Question: With O=C(O)CNC(=S)SCC(=O)O as the molecule, how does the growth inhibition read?
Answer: Its growth inhibition is -23.1%.

Question: Which growth inhibition does the source give for CCOC(=O)C(F)C(=O)OCC here?
Answer: The growth inhibition was -1%.

Question: For CCOC(Cn1ccc[n+]1CC(=O)c1ccccc1)OCC, which growth inhibition is on record?
Answer: Its growth inhibition is -10.8%.

Question: With Nc1c(F)cc(I)cc1F as the molecule, how does the growth inhibition read?
Answer: The growth inhibition was -2.2%.

Question: For CN=C1CC2c3cc(OC)c(OC)cc3CCN2C2=C1C(=O)CC(C)(C)C2 (stereo not given), which growth inhibition is on record?
Answer: The growth inhibition was 15.1%.

Question: Which growth inhibition does the source give for N#CC1(C(=O)c2ccccc2)C=Cc2ccccc2N1C(=O)c1ccccc1 (stereo not given) here?
Answer: The growth inhibition was -0.85%.
